We go through 29 compounds from PubChem BioAssay (NCATS).

The structures appear in SMILES notation. Records with an inconclusive call do not appear. Activity calls are given as the source filed them. The call rests on the fitted dose curve; in most records, active means well fitted inhibition curve with a large enough effect; inconclusive means small, poorly fitted or top-dose-only effect; inactive means flat fitted curve, though single readings scatter.
On the % scale 0 is the no-effect control and ±100 the full control effect; potency means the concentration at half of the fitted maximal effect.

This experiment deals with CRL-7250. Kind of experiment: Cytotoxic Profiling of Annotated Libraries Using Quantitative High-Throughput Screening (AID 1296008). Further: nearly all actives have a fitted effect of over 60% in size. Conditions: Five cell lines viability, CellTiter-Glo ATP luminescence, 48-72 h; max response: active compounds read low. In a few lines:
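Cytotoxicity was measured as CellTiter-Glo ATP luminescence, read after 10 min at room temperature. Compound treatment of the cells lasted 48 or 72 hr at 37 degrees Celsius in a qHTS format.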
A general note: ATP-based viability assays read luminescence as a measure of living cells.
Regarding `COc1cc2c(cc1OC)N1C(=O)C[C@]34C=CCN5CC[C@@H]2[C@@H](CC3)[C@]514`, the compound was called inactive.

For the compound `C=CC(C)(O)C(O)CC1C(C)(O)C(O)C(O)C2C(C)(C)CCCC21C` (centres undefined), the max response is 1.81% (inactive).

On to `CNC(=S)NS(=O)(=O)c1cc(CCNC(=O)c2cc(Cl)ccc2OC)ccc1OC`, for which the max response is 3.39% (inactive).

As to `O=C1CC2(CCCC2)[C@H](O)C(=O)N1CCCCN1CCN(c2ncccn2)CC1`, the max response is 2.44% (inactive).

With `C=C1CC23CC1CCC2C12OC(=O)C(C)(CCC1O)C2C3C(=O)O` (centres undefined), the compound was classed as inactive.

In the case of `Cc1cc(Nc2cc(N3CCN(C)CC3)nc(/C=C/c3ccccc3)n2)n[nH]1`, the Potency was 5.8 µM (active).

Take `CC(C)NCC(C(=O)N1CCN(c2ncnc3c2C(C)CC3O)CC1)c1ccc(Cl)cc1` (centres undefined): the max response is -1.68% (inactive).

Regarding `CC(=O)c1ccc(O[C@@H]2O[C@H](CO)[C@@H](O)[C@H](O)[C@H]2O)cc1`, the max response is -8.35% (inactive).

As to `CN(C)CCn1cc(S(=O)(=O)c2cccc(F)c2)c2cccnc21`, the compound was classed as inactive.

Regarding `C=C1OC2CC(C(=O)O)C=CC2NC1=O` (centres undefined), the max response is -1.3% (inactive).

`O=C(O)c1ccc(CN2CCC(CN[C@@H]3C[C@H]3c3ccccc3)CC2)cc1`: the max response is -10.5% (inactive).

Regarding `CCc1c(C)nc2c(-c3cnn(-c4cc(CO)ccn4)c3)c[nH]n2c1=O`, the max response is -0.312% (inactive).

Take `CC1C(=O)CC2C3CCC(C(=O)O)C12CC3(C)CO` (centres undefined): the max response was -22.2% (inactive).

Turning to `C[C@H](NC(c1cccc2[nH]c(=O)c(=O)[nH]c12)P(=O)(O)O)c1ccc(Br)cc1` (some centres undefined), the max response was -1.1% (inactive).

On to `COC(=O)C12CCC(C)C(C)C1C1=CCC3C4(C)CCC(OC(C)=O)C(C)(C)C4CCC3(C)C1(C)CC2` (centres undefined), for which the max response was -3.42% (inactive).

Consider `CO[C@H]1/C=C/[C@@](C)(O)/C=C/C(=O)O[C@H](C)[C@@H](C)CC/C=C/1C`, for which the max response was -17.6% (inactive).

As to `CC(O)/C=C/C1OC(=O)CC1Nc1ccc(C(=O)O)cc1` (centres undefined), the max response was -10.3% (inactive).

`CC/C=C\C/C=C\C/C=C\CCCCCCCC(=O)OCC(O)COC1OC(CO)C(O)C(O)C1O` (centres undefined): the max response is -2.54% (inactive).

On to `C/C=C1\[C@H](O[C@@H]2O[C@H](CO)[C@@H](O)[C@H](O)[C@H]2O)OC=C2C(=O)OCCc3ccc(O)c(c3)Oc3ccc(cc3)CCOC(=O)C[C@H]21`, for which the max response was -21.9% (inactive).

In the case of `CC(=O)OC[C@@]12C(=O)C[C@@H](C)[C@]3(C[C@@H](c4ccoc4)O[C@H]3OC(C)=O)[C@H]1CCC[C@]21CO1`, the max response was -15.6% (inactive).

On to `N[C@@]1(C(=O)O)CC[C@H]2[C@H](C(=O)O)[C@H]21`, for which the outcome was inactive.

`CC[C@@](C)(Nc1ccnc(-c2c[nH]c3ncccc23)n1)C(=O)NCC(F)(F)F`: the call was inactive.

Regarding `CCOc1cc(N2CCC(O)CC2)ccc1Nc1ncc2c(n1)N(C1CCCC1)CCC(=O)N2C`, the Potency was 6.51 µM (active).

Turning to `COC1CC(O[C@H]2CC[C@@]3(C)C(=CC[C@]4(O)C3[C@H](OC(C)=O)[C@@H](OC(=O)c3ccccc3)[C@]3(C)[C@@H](C(C)=O)CC[C@@]34O)C2)OC(C)C1OC1CC(OC)C(OC2CC(OC)C(OC3OC(C)C(OC4OC(CO)C(O)C(O)C4O)C(OC)C3O)C(C)O2)C(C)O1` (some centres undefined), the result was inactive.

On to `CC(C)C(CO)Nc1nc(Nc2ccc(C(=O)O)c(Cl)c2)c2ncn(C(C)C)c2n1` (centres undefined), for which the outcome was inactive.

Consider `CC1OC(O[C@H]2CC[C@@]3(C)C(CC[C@]4(C)C3CC=C3C5CC(C)(C)CC[C@]5(C(=O)OC5OC(CO)C(OC6OC(COC7OCC(O)C(O)C7O)C(O)C(O)C6O)C(O)C5O)CC[C@]34C)C2(C)C)C(O)C(O)C1OC1OCC(OC2OCC(O)C(O)C2O)C(O)C1O` (some centres undefined), for which the max response is -5.53% (inactive).

Regarding `CCN1CCN(Cc2ccc(Nc3ncc(F)c(-c4cc(F)c5nc(C)n(C(C)C)c5c4)n3)nc2)CC1`, the max response was -7.11% (inactive).

As for `O=S(=O)(NCC1CC1)c1ccc(Nc2nccc(N3CCCc4cc(O)ccc43)n2)cc1`, the Potency is 1.16 µM (active).

On to `CCNC(=O)Nc1ccc(-c2nc3c(c(N4CCOC[C@@H]4C)n2)CCN(c2ncccn2)C3)cc1`, for which the Potency is 0.259 µM (active).
